# From PubChem BioAssay
# Shown are actives, neighbours in structure and some others; about 3.4% of the full set was active somewhere.
# ADAM17 inh = ADAM17 inhibitors, primary screen, biochemical, QFRET | Disintegrin and metalloproteinase domain-containing protein 17 (Homo sapiens), P78536 | recombinant ADAM17, EDANS/DABCYL FRET peptide cleavage | inhibition, % at 6.95 µM | actives 0.83% (n = 370,000);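 active means inhibition above the mean of compounds lying between control limits plus 3 SD, set per campaign, cut at about 8.5% in these data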;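 further: 0% = DMSO-only wells as the low control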
# CendR NRP1 mod = modulators of CendR peptide binding to NRP-1, primary screen, biochemical, fluorescence polarization, uHTS; actives 0.85% (n = 360,000); inhibition, % at 25 µM; Neuropilin-1 (Homo sapiens), O14786; FAM-RPARPAR peptide binding to NRP-1;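 active means inhibition or corrected inhibition above about 18%, plus a signal ratio from 0.5 to 1.5, limit read from the data, passing the limit was not always enough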
# KLK7 zymogen act = proKLK7 zymogen activators, primary screen, biochemical, fluorescence intensity; Kallikrein-7 (Homo sapiens), P49862; purified proKLK7, EDANS-DABCYL substrate fluorescence; 100% is mature enzyme control, 0% vehicle; activation, % at 7 µM; actives 0.9% (n = 370,000);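 active means activation above the mean of all tested compounds plus 3 SD, computed per campaign excluding outliers beyond control limits, cut at about 13% in these data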
# HGIII-sPLA2 inh = human group III sPLA2 inhibitors, primary screen, biochemical, QFRET, BODIPY PC-A2 liposome substrate | Group 3 secretory phospholipase A2 (Homo sapiens), Q9NZ20 | QFRET BODIPY PC-A2 liposome hydrolysis, fluorescence | inhibition, % at 12.2 µM | actives 0.56% (n = 370,000) | AID 743126, 2013;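 active means inhibition above mean plus 3 SD of compounds lying within the high and low control bounds, cut at about 19% in these data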;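 further: 0% = median of test compound wells and 100% = no enzyme DMSO wells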
# Target sequence (Q9NZ20 whole entry, looked up): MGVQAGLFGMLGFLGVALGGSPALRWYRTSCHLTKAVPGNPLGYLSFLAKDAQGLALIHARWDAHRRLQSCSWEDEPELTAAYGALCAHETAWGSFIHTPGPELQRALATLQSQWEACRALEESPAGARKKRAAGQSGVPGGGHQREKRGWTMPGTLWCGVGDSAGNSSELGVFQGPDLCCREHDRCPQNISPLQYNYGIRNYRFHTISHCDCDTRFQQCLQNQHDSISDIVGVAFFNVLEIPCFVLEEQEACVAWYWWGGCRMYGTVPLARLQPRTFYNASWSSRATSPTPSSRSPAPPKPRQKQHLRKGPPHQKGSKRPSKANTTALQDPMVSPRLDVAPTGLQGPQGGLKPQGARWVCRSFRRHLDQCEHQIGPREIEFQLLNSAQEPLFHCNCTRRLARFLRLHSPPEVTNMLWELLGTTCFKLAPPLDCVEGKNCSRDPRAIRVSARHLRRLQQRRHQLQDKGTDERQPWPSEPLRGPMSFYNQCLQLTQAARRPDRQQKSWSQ
# ADAM10 inh = human ADAM10 inhibitors, primary screen, biochemical, QFRET, HTS; actives 0.62% (n = 370,000); inhibition, % at 7 µM; recombinant ADAM10, EDANS/DABCYL FRET peptide cleavage, 3 h; Disintegrin and metalloproteinase domain-containing protein 10 (Homo sapiens), O14672;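 active means inhibition above a per-campaign cutoff equal to the mean of compounds falling between control-based bounds plus 3 SD, cut at about 20% in these data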;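 further: 0% = DMSO wells while the 100% control is not disclosed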
# ADAM10 ctr = ADAM10 inhibitors, counter-screen for ADAM17 exosite inhibitor project, biochemical, FRET, human ADAM10. shares compounds with ADAM17 inh. recombinant ADAM10, EDANS/DABCYL FRET peptide cleavage, 3 h. inhibition, % at 6.95 µM. actives 47% (n = 2,900);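 active means mean inhibition over the triplicate runs exceeds the activity threshold set in the earlier primary screen, cut at about 20% in these data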;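 further: 0% = DMSO wells and 100% = marimastat wells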
# ADAM17 confirm = ADAM17 inhibitors, hit retest, confirmation, biochemical, QFRET peptide cleavage; shares compounds with ADAM17 inh; recombinant ADAM17, EDANS/DABCYL QFRET peptide cleavage; inhibition, % at 6.95 µM; actives 65% (n = 2,900); AID 743257, 2014;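 active means mean inhibition across replicates above the hit cutoff set in the primary screen, cut at about 8.5% in these data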;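 further: 0% = DMSO wells and 100% = marimastat wells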
# sPLA2 confirm = human group III sPLA2 inhibitors, confirmation, biochemical, QFRET, triplicate; shares compounds with HGIII-sPLA2 inh; recombinant hGIII-sPLA2, BODIPY PC-A2 QFRET fluorescence; inhibition, % at 12.2 µM; actives 34% (n = 2,000); AID 743280, 2014;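 active means mean inhibition across triplicates above the hit cutoff set in the earlier primary screen, cut at about 19% in these data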;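 further: 0% = enzyme with DMSO and 100% = DMSO wells lacking enzyme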
# 535nm interf = 535nm fluorescence optical interference, confirmation, artefact control for HGIII-sPLA2 inhibitor project, biochemical, QFRET | shares compounds with HGIII-sPLA2 inh | BODIPY FL product fluorescence interference | inhibition, % at 12.2 µM | actives 8.5% (n = 2,000) | AID 743282, 2014;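 active means average inhibition above the solvent-only control mean plus 3 SD, cut at about 6% in these data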;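 further: 0% = DMSO with substrate plus product and 100% = DMSO with substrate alone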
# 535nm interf DR = 535nm fluorescence optical interference, dose response, artefact control for HGIII-sPLA2 inhibitor project, biochemical, QFRET; AID 743455, 2014; 240 tested, under 10 active; BODIPY FL product fluorescence interference, cell-free; IC50, µM; shares compounds with HGIII-sPLA2 inh;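 active means IC50 at or below 10 µM; inactive means IC50 above 10 µM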
# The depositor's hits bear a star; i = inactive; . = no result shown.
SMILES,ADAM17 inh,CendR NRP1 mod,KLK7 zymogen act,HGIII-sPLA2 inh,ADAM10 inh,sPLA2 confirm,535nm interf,others
CC(C)(C)c1cc(Cl)c(O)c(NC(=S)NC(=O)c2cccnc2)c1,1,-26,0,25*,-3,23*,1,
COc1ccc(-c2c(C(=O)c3ccccc3)[nH]c(N)c2C(=O)c2ccc(Br)cc2)cc1OC,-1,-9,-33,26*,4,20*,-2,
CCCOc1ccc(C(=O)NNC(=S)NC(=O)c2ccco2)cc1,-1,-4,0,31*,2,34*,-8,535nm interf DR=>122
CNS(=O)(=O)/C=C/c1ccccc1CCNC(=O)OC(C)(C)C,8,.,0,-7,19,.,.,
NNC(=O)c1ccc(Cn2cc(Cl)cn2)cc1,0,2,-4,3,4,.,.,
CNC(=S)N/N=C/c1c(C(=O)OC)cnn1-c1ccc(F)cc1F,2,7,0,14,-5,.,.,
CC(=O)N(c1ccccc1)c1nnc(-c2cnc(C)cn2)s1,-4,-2,0,1,-12,.,.,
CCc1cc2c3c(c1)C(C)CC(C)(C)N3C(=O)C2=O (centres undefined),-3,-5,0,27*,-10,12,-4,
O=C(OCc1ccccc1)[C@H](Cc1ccccc1)NC(=O)[C@@H]1CC=C[C@@H]2CCN(C3CCCCC3)C(=O)[C@@H]21,5,.,.,-9,14,.,.,
CSC1=NCCCN1C(=O)c1c(-c2ccccc2Cl)noc1C,-7,6,1,22*,-1,-2,-6,
Cn1c(SCC2CCC2)nnc1-c1ccco1,1,.,0,-1,-1,.,.,
Cc1[nH]c2ccccc2c(=O)c1CN1CCCCCC1,-4,-1,0,5,-5,.,.,
CCCCn1c(/C=C/c2ccco2)nc2ccccc21,-14,-45,1,-3,-51,.,.,
CC1CCC(NC(=O)C(NS(=O)(=O)c2cccc3nsnc23)C(C)C)CC1 (centres undefined),13*,19,0,86*,1,-4,-7,ADAM10 ctr=5;ADAM17 confirm=7
O=[N+]([O-])c1ccc(C2=NN(CCO)C(=Nc3ccc(OC(F)(F)F)cc3)SC2)cc1,12*,-6,0,20*,12,-1,-12,ADAM10 ctr=32*;ADAM17 confirm=18*
CC(C)CCNC(=S)Nc1ccccc1F,0,12,0,20*,-4,9,-1,
C=CCNC(=S)NNC(=O)CSc1nc2ccccc2s1,11*,9,0,30*,5,20*,0,ADAM10 ctr=0;ADAM17 confirm=5
COc1ccc(S[C@]2(C(=O)N3CCCC3)CC(=O)N(C(=O)C3CC3)[C@@H]2c2ccc(OC)cc2)cc1,1,.,0,6,5,.,.,
O=C(COC(=O)Cc1c[nH]c2ccccc12)Nc1ccccc1,2,1,1,-75,0,.,.,
CCOC(=O)C1=C(C)NC(=O)NC1c1ccc(N(C)C)cc1 (centres undefined),-2,1,0,3,-5,.,.,
O=C(NNC(=O)C1CCN(S(=O)(=O)c2ccc(Cl)cc2)CC1)c1ccccc1O,-44,8,-7,21*,-92,4,-5,
CS(=O)(=O)c1ccc(OC[C@@H](O)CN2CCC(C(O)(c3ccccc3)c3ccccc3)CC2)cc1,-2,.,0,-16,1,.,.,
CCCOc1ccc(C(=O)NNC(=S)NC(=O)c2ccccc2[N+](=O)[O-])cc1,4,1,0,21*,7,31*,-4,
CCOC(=O)CC[C@@H]1CC[C@]2(CCCN(C(=O)c3ccno3)C2)O1,-1,.,0,0,0,.,.,
CCOC(=O)c1sc(NC(C)=O)nc1C,-6,4,0,23*,0,3,-8,
SMILES,ADAM17 inh,CendR NRP1 mod,KLK7 zymogen act,HGIII-sPLA2 inh,ADAM10 inh,sPLA2 confirm,535nm interf,others
CN(C)c1ccc(NC(=O)c2cccc(C(=O)Nc3ccc(N(C)C)cc3)n2)cc1,3,-4,-1,28*,5,36*,-11,535nm interf DR=>122
C/C(CC(C)(C)C1CCCCC1)=N\NC(N)=S,-2,-6,0,20*,1,19*,-3,
Cc1cccnc1NC(=S)Nc1ccc(F)cc1F,-7,-5,-1,20*,-9,21*,-4,
CCC(=O)NC(c1ccc(Cl)cc1Cl)c1ccc2cccnc2c1O (centres undefined),4,8,1,33*,10,25*,-6,
O=[N+]([O-])c1ccc(Cl)c(C2Nc3cccc4cccc(c34)N2)c1,11*,-1,-2,32*,32*,57*,18*,ADAM10 ctr=17;ADAM17 confirm=10*
C[C@@H]1OCN(C)[C@H]2C[C@H]3c4[nH]c5cccc(-c6ccc7c(c6)OCO7)c5c4CCN3C[C@@H]12,-12,.,-1,-5,-59,.,.,
COc1ccccc1N(Cc1ccccc1)S(=O)(=O)c1cccc(C(=O)Nc2ncccc2C)c1,6,0,1,-5,12,.,.,
Cc1ccccc1C(=O)NC1CCN(CC(=O)Nc2ccccc2Cl)CC1,-2,-8,0,0,13,.,.,
C=CCN1C(=O)[C@@H](CC(=O)N2CCCC2)[C@]2(C(=O)OCC)CCCCC/C=C/12,0,.,0,4,-3,.,.,
Fc1ccc(-n2c(=S)[nH]c3cccnc32)cc1,-3,11,0,3,-3,.,.,
